Source: PubChem
GRK2 inh: compounds blocking aptamer binding on GRK2 – biochemical, human GRK2, bead flow cytometry, HTS, primary screen; FAM-aptamer displacement from GRK2; inhibition of aptamer binding, % at 10 µM; hit rate 0.59% among 330,000;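 active = inhibition of aptamer binding above 40%, roughly 3 SD of noise, on plates passing a quality check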;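 note: median bead fluorescence of bound FAM aptamer so fluorescent compounds give negative values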
DSG3 Ab inh: inhibitors of pemphigus antibody binding to DSG3, primary screen, biochemical, bead-based, flow cytometry, scFv-GFP | hit rate 0.48% among 310,000 | Desmoglein-3 (Homo sapiens), P32926 | DSG3-coupled beads, scFv-anti-DSG3-GFP binding; hits give low values | binding (percent of control), % at 10 µM | AID 588358, 2011;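 active = binding more than 3 SD below its plate's average and above zero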;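 note: hits lower antibody fragment binding to DSG3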
GASC-1 inh: inhibitors of GASC-1 histone demethylase, primary screen, biochemical, fluorescence, DELFIA europium; AID 2099, 2009; hit rate 0.069% among 330,000; GST-JMJD2C(1-420) H3K9me3 demethylation; inhibition, % at 2.35 µM;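 active = more than half of a compound's replicate wells show inhibition beyond 50%, single wells judged on their own value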;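 note: signal counts dimethyl H3K9 product captured on neutravidin plate; 0% = median of DMSO wells and 100% = 0.3 times that DMSO median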
PREPL inhibitor: PREPL enzyme inhibitors, primary screen, biochemical, fluorescence polarization; AID 2751, 2010; Prolyl endopeptidase-like (Homo sapiens), Q4J6C6; hit rate 0.68% among 320,000; inhibition, % at 5.96 µM; recombinant PREPL, fluorescence polarization activity-based probe; in the data active = inhibition above about 43%;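 note: 0% = enzyme with DMSO and 100% = wells lacking enzyme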
VLA-4 inh: inhibition in human VLA-4 binding assay, primary screen, VLA-4 allosteric modulator project, MLPCN library, flow cytometry, VLA-4 expressing cells. Integrin alpha-4 (Homo sapiens), P13612. ligand binding flow cytometry. inhibition, % (about 7 µM as worked out from the volumes in the protocol). hit rate 0.2% among 330,000. AID 2557, 2010; in the data active = inhibition above about 50%
Target sequence (P13612 whole entry, looked up): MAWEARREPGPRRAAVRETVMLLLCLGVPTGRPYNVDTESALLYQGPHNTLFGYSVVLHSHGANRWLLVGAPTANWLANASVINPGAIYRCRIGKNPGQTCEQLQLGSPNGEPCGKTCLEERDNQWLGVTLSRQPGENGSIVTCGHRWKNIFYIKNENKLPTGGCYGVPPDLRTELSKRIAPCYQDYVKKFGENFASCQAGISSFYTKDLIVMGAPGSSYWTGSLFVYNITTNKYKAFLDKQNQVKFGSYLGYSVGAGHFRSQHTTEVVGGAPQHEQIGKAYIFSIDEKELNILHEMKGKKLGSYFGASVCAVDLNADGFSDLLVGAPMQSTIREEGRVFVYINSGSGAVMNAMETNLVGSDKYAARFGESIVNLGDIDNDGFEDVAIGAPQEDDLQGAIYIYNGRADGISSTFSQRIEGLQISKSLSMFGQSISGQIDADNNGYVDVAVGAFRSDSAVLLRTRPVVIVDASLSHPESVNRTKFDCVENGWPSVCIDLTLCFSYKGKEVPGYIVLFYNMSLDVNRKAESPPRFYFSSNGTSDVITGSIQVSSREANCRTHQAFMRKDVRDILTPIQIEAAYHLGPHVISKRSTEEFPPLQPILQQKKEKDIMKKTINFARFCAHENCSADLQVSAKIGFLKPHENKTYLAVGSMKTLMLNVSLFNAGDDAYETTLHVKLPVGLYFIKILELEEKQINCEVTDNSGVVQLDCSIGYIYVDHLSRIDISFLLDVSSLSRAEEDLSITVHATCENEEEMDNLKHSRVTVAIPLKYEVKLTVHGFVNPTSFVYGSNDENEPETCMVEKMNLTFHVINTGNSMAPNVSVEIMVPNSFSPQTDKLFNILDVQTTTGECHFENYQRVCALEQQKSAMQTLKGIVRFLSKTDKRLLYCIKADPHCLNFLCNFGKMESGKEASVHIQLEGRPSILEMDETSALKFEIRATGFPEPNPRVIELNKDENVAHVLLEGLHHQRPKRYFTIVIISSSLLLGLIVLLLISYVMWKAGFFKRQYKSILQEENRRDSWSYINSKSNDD
The depositor's hits bear a star. Only some compounds are listed: those with a hit (about 1.6% of all), similar ones and a draw of the others.

For CCC1CCc2sc(C(=O)NCC(c3ccc(OC)cc3)N3CCCC3)cc2C1 (stereo not drawn) the results were GRK2 inh 0, DSG3 Ab inh 124, GASC-1 inh -2, PREPL inhibitor -20 and VLA-4 inh 5.
O=C1c2ccc([N+](=O)[O-])cc2C(=O)N1Cc1cccnc1 was read as GRK2 inh 0, DSG3 Ab inh 118, GASC-1 inh 52*, PREPL inhibitor 3 and VLA-4 inh 6.
For CSc1ccccc1NC(=O)Nc1ccccc1 the results were GRK2 inh 0, DSG3 Ab inh 100, GASC-1 inh -3, PREPL inhibitor 8 and VLA-4 inh 0.
Screening Cc1cc2cc(CNC(=O)COc3ccccc3)ccc2n1C returned GRK2 inh 23, DSG3 Ab inh 88, GASC-1 inh 7, PREPL inhibitor 52* and VLA-4 inh 2.
For CC(=O)c1cccc(NC(=O)Cn2cnc(S(=O)(=O)N3CCC(C)CC3)c2)c1 the results were GRK2 inh 3, DSG3 Ab inh 82*, GASC-1 inh 0, PREPL inhibitor 6 and VLA-4 inh 12.
Screening O=C(COc1ccc(Cl)cc1Br)Nc1cccc(S(=O)(=O)N2CCCC2)c1 returned GRK2 inh 1, DSG3 Ab inh 114, GASC-1 inh -11, PREPL inhibitor 9 and VLA-4 inh 10.
Screening Cc1ccc(C)c(N2C(=N)S/C(=C\c3ccc(-c4ccccc4C(=O)O)o3)C2=O)c1 returned GRK2 inh 0, DSG3 Ab inh 92, GASC-1 inh 2, PREPL inhibitor 8 and VLA-4 inh -3.
`CCOC(=O)C1CCCN(S(=O)(=O)c2cc3c4c(c2)CCC(=O)N4CCC3)C1` (stereo not drawn) gave GRK2 inh 4, DSG3 Ab inh 102, GASC-1 inh inconclusive, PREPL inhibitor 3 and VLA-4 inh -3.
Screening Cc1ccc(/C=C/C(=O)c2ccc(C)cc2)cc1 returned GRK2 inh 0, GASC-1 inh -12, PREPL inhibitor 1 and VLA-4 inh 19.
`Cc1cccc(C)c1OCc1nnc(SCC(=O)Nc2nccs2)n1-c1ccccc1` gave GRK2 inh 0, DSG3 Ab inh 34*, GASC-1 inh -4, PREPL inhibitor 8 and VLA-4 inh -5.
`CCOc1ccc(/C=N/NC(=O)c2cc(-c3ccco3)nc3ccccc23)cc1` gave GRK2 inh 0, DSG3 Ab inh 117, GASC-1 inh 3, PREPL inhibitor 0 and VLA-4 inh -2.
Screening O=C(NNS(=O)(=O)c1ccc(Cl)cc1)c1cc(-c2ccccc2)nc2ccccc12 returned GRK2 inh 1, DSG3 Ab inh 97, GASC-1 inh -7, PREPL inhibitor -6 and VLA-4 inh -7.
`CCc1ccc(/C(C)=N/NC(=O)CNC(=O)/C=C/c2ccccc2OC)cc1` gave GRK2 inh 0, GASC-1 inh -4, PREPL inhibitor -7 and VLA-4 inh -2.
`CCc1nnc(NC(=O)CSc2ncnc3c2oc2ccccc23)s1` gave GRK2 inh 0, DSG3 Ab inh -17*, GASC-1 inh -1, PREPL inhibitor -1 and VLA-4 inh -2.
Screening Cc1nnc(-c2ccc(N3CCCCCC3)c([N+](=O)[O-])c2)o1 returned GRK2 inh 0, DSG3 Ab inh 101, GASC-1 inh 12, PREPL inhibitor 16 and VLA-4 inh -2.
`Cc1ccc(NP(=O)(c2ccc(N(C)C)cc2NC(=O)c2cccs2)N2CCOCC2)cc1Cl` (stereo not drawn) gave GRK2 inh 1, DSG3 Ab inh 85*, GASC-1 inh -13, PREPL inhibitor 14 and VLA-4 inh -4.
`CN(c1ccc(C(=O)O)cc1)S(=O)(=O)c1ccccc1` gave GRK2 inh 1, DSG3 Ab inh 96, GASC-1 inh 65*, PREPL inhibitor 10 and VLA-4 inh 7.
For COc1ccc2cc([C@@H](C)C(=O)O)ccc2c1 the results were GRK2 inh 3, DSG3 Ab inh 119, PREPL inhibitor -11 and VLA-4 inh 42.
